Compound activity deposited in PubChem by several laboratories.
RecA splice inh: Mtb RecA intein splicing inhibitors, primary screen, biochemical, fluorescence, HTS; Protein RecA (Mycobacterium tuberculosis (strain ATCC 25618 / H37Rv)), P9WHJ3; cell-free RecA intein splicing; inhibition, % (no concentration beside the values); hit rate 0.75% among 290,000; AID 2221, 2009; in the data active = inhibition above about 30%;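 note: 0% = vehicle wells and 100% = reference inhibitor control wells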
Mtb UGM inh: M. tuberculosis UGM enzyme inhibitors, primary screen, biochemical, fluorescence polarization, single point. purified UGM, fluorescence polarization probe displacement. inhibition, % at 10 µM. hit rate 0.06% among 320,000; in the data active = inhibition above about 10%, passing the limit was not always enough
Target sequence (P9WIQ1 whole entry, looked up): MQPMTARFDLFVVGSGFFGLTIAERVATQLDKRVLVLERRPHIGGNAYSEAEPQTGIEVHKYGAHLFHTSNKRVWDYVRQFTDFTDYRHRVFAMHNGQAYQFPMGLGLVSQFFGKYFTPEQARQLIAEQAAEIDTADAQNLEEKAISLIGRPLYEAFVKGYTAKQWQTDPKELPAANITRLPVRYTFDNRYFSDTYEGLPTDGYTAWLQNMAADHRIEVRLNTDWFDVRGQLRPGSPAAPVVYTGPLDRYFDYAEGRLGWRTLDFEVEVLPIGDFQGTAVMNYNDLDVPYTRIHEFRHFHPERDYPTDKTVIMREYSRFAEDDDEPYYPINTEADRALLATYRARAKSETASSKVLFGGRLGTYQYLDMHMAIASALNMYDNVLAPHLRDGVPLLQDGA
TcdB GH inh: TcdB glycohydrolase inhibitors, primary screen, biochemical, single point, plate reader; TcdB glycohydrolase enzymatic assay; hit rate 0.24% among 350,000; inhibition, % at 9.99 µM; Toxin B (Clostridioides difficile), P18177; in the data active = inhibition above about 10%
FadD28 FP inh: inhibitors of FadD28 bisubstrate probe binding, primary screen, biochemical, fluorescence polarization, single point; Mycobacterium tuberculosis FadD28 fatty-acid-AMP ligase; inhibition, % at 12.5 µM; hit rate 0.22% among 360,000; in the data active = inhibition above about 8.5%, passing the limit was not always enough
Mtb BioA inh: M. tuberculosis BioA enzyme inhibitors, primary screen, biochemical, plate reader, single point, HTS. AID 602481, 2012. 7,8-diaminopelargonic acid synthase BioA (Mycobacterium tuberculosis). purified M. tuberculosis BioA enzyme. hit rate 0.096% among 360,000. inhibition, % at 9.99 µM; in the data active = inhibition above about 40%
Rv3671c inh: Rv3671c serine protease inhibitors, primary screen, biochemical, fluorescence polarization, M. tuberculosis H37Rv; P9WHR9; inhibition, % at 5.96 µM; hit rate 0.048% among 320,000; in the data active = inhibition above about 38%;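 note: extracellular domain of Rv3671c used as enzyme; 0% = enzyme with DMSO and 100% = no enzyme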
* marks the source's active call; other numbers are inactive results; / = no result shown; ! = not active in a repeat. Sampled rows, rich in hits. Any-hit rate of the full collection: about 0.9%.

SMILES	RecA splice inh	Mtb UGM inh	TcdB GH inh	FadD28 FP inh	Mtb BioA inh	Rv3671c inh
CCN(CC)S(=O)(=O)c1cc(C(=O)OCC(=O)Nc2c(F)cccc2F)ccc1F	0.8	-1.7	0.4	-4.7	-0.5	-4.2
CC1CCCCC1NC(=O)NC(=O)CCl (stereo not given)	33.5*	-2.0	0.0	-2.5	/	1.9
Cc1ccc(C2c3c(oc4ccc(Cl)cc4c3=O)C(=O)N2CCCN2CCOCC2)o1 (stereo not given)	36.0*	1.8	/	/	/	1.4
O=C(Nc1ccc(N2CCOCC2)cc1N1CCOCC1)c1ccc(Cl)cc1	-2.7	1.1	-0.5	-2.7	0.1	1.4
C[C@H](CO)N1C[C@H](C)[C@@H](CN(C)S(=O)(=O)c2ccccc2)Oc2ccc(N(C)C)cc2CC1=O	/	/	-12.6	/	0.6	/
COc1ccc([N+](=O)[O-])cc1NC(=S)NC(C)=O	2.4	-1.1	15.9*	-1.5	/	5.8
CS/C(=C\[N+](=O)[O-])Nc1ccc(OC(F)(F)F)cc1	57.2*	1.5	1.9	-4.0	-0.6	-19.5
Cc1ccc(S(=O)(=O)ON2C(=O)c3ccccc3C2=O)c(C)c1	/	-2.0	0.6	0.2	/	4.8
N#C[C@H]1[C@@H](c2ccccc2-c2ccccc2F)[C@@H](CO)N1C(=O)C1CCOCC1	/	/	-0.5	/	/	/
Cc1nc2ccccc2c2c1C(=O)NC2=O	59.7*	0.0	/	/	/	6.0
C[C@@H]1CN([C@H](C)CO)C(=O)Cc2cc(NS(C)(=O)=O)ccc2O[C@H]1CN(C)C(=O)Nc1ccc(F)cc1	/	/	-0.1	/	-1.3	/
C[C@H](CO)N1C[C@H](C)[C@@H](CN(C)C(=O)Nc2ccc(C(F)(F)F)cc2)Oc2c(NS(=O)(=O)c3cn(C)cn3)cccc2C1=O	/	-4.2	13.5*!	-20.0	-0.5	10.7
Cc1ccc(-n2nc3c(N4CCC(C(=O)N5CCN(C)CC5)CC4)nnc(C)c3c2C)cc1	-4.1	-1.9	1.1	-1.2	34.9	1.5
CCCCCCCCCCCCCCCC[N+](C)(C)CCl	/	/	0.6	20.1*	/	/
Cc1[nH][nH]c(=O)c1C(c1ccccc1[N+](=O)[O-])C(C#N)C#N (stereo not given)	69.5*	1.5	0.7	-2.1	0.6	-7.8
CCc1cccc2c(/C=N/NC(=O)c3cccc(S(=O)(=O)Nc4ccccc4Cl)c3)c[nH]c12	-0.8	1.1	/	34.1*	/	11.2
CCc1ccc(NC(=S)N(Cc2ccc(Cl)cc2)Cc2ccc(C(=O)O)cc2)cc1	7.3	-1.5	3.0	16.9*	/	-5.1
Cc1ccc(S(=O)(=O)Oc2ccccc2/C=N/Nc2ccc(C(=O)O)cc2)cc1	5.6	0.6	2.6	9.1*	-0.8	5.3
CCOC(=O)c1c(C)oc2c1c(C=NCCO)c(O)c1ccccc12	45.7*	/	-0.6	7.8	/	/
Cc1noc(C)c1S(=O)(=O)Nc1ccc2c(c1)C(=O)N([C@H](C)CO)C[C@H](C)[C@H](CN(C)S(=O)(=O)c1cccs1)OCCCC[C@H](C)O2	/	/	/	/	3.0	/
Cc1ccc(/C=N/NC(=O)c2cccc(S(=O)(=O)Nc3ccccc3Cl)c2)o1	-0.8	-0.2	12.2*	3.4	-0.5	2.7
C[C@H](CO)N1C[C@H](C)[C@@H](CN(C)C(=O)c2ccc(F)cc2)Oc2cc(C3=CCCC3)ccc2S1(=O)=O	/	/	-0.1	/	1.0	/
COc1cc2c3cc1Oc1cc(ccc1O)C[C@@H]1c4c(cc(OC)c(O)c4Oc4ccc(cc4)C[C@H]3N(C)CC2)CCN1C	-2.8	1.6	-9.3	-1.8	0.7	6.3
COc1cccc2c1C(=O)c1c(O)c3c(c(O)c1C2=O)CC(O)(C(C)=NO)CC3OC1CC(N)C(O)C(C)O1 (stereo not given)	/	/	-24.0	63.3*	/	/
COC(=O)CCCC1=CC2=C(c3ccccc3)C(=O)C(C)(OC(=O)C3CCCC3)C(=O)C2=CN1CCCCO (stereo not given)	39.2*	0.4	-1.9	-0.9	2.1	-3.7
O=C(COc1ccc2ccc(=O)oc2c1)N1CCC(C(=O)O)(c2ccccc2)CC1	19.9	-3.8	0.1	-3.1	23.0	1.4
COc1ccccc1NC(=O)CCCCCN1C(=O)c2cccc([N+](=O)[O-])c2C1=O	-2.0	-0.9	-0.8	1.1	6.0	-2.1
COC(=O)CN1C(=O)C(O)(CC(=O)c2ccc(Cl)cc2)c2ccccc21 (stereo not given)	/	0.8	-0.6	1.1	0.4	0.6
Cc1ccc(S(=O)(=O)N(C)C[C@H]2Oc3ncc(C#CC4(O)CCCC4)cc3C(=O)N([C@H](C)CO)C[C@H]2C)cc1	/	/	0.7	/	0.5	/
